Experimental findings from PubChem BioAssay (EPA / NIEHS) are described below.

Results filed as inconclusive are left out. Active and inactive are the calls of the source. Rule for the calls, unless noted: active = hit-call score of the fitted dose curve at least 0.9, where 1 is the maximum; inactive = score below 0.9.

Assay [1] is described as follows: CCTE_Shafer_MEA_dev_firing_rate_mean: CCTE's Neural Network Formation Assay for Mean Firing Rate, Shafer Lab (AID 2284031). The essentials: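 Spike frequency (spikes/recording length, averaged over active electrodes) was recorded on days 5, 7, 9 and 12 and collapsed to AUC; rat cortical cultures received compound continuously over 12 days of network development.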

The nature of assay [2]: CCTE_Shafer_MEA_dev_per_burst_spike_percent: CCTE's Neural Network Formation Assay for Percent of Spikes in a Burst, Shafer Lab (AID 2284032). The essentials:
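Value is trapezoidal AUC over recordings on days 5, 7, 9 and 12 of the well-mean fraction of spikes falling in single-electrode bursts; rat cortical cultures exposed continuously from plating, treatment renewed DIV 5 and 9, fitted downward against DMSO.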

The nature of assay [3]: CCTE_Shafer_MEA_dev_active_electrodes_number: CCTE's Neural Network Formation Assay for Number of Active Electrodes, Shafer Lab (AID 2284040; active = hit-call score of the fitted dose curve at least 0.9, where 1 is the maximum;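 note: potency for loss of active electrodes versus DMSO so lower counts are hits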). The essentials:
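Counts electrodes per well firing at least 5 spikes/min, recorded on days 5, 7, 9 and 12 in rat cortical cultures dosed continuously from plating (treatment refreshed DIV 5, 9). Value is the area under the curve over recordings, fitted downward relative to DMSO.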

Assay [4] in a line: CCTE_Shafer_MEA_dev_burst_rate: CCTE's Neural Network Formation Assay for Burst Rate, Shafer Lab (AID 2284042). The essentials:
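Cells plated, treated day 0; recorded DIV 5, 7, 9, 12; fed and re-treated DIV 5, 9. Endpoint: bursts per recording time, active-electrode well mean, trapezoidal AUC, fitted in decreasing direction against DMSO baseline.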

Assay [5] can be described thus: CCTE_Shafer_MEA_dev_bursting_electrodes_number: CCTE's Neural Network Formation Assay for Number of Bursting Electrodes, Shafer Lab (AID 2284043; active = hit-call score of the fitted dose curve at least 0.9, where 1 is the maximum;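 note: potency is for loss of bursting electrodes relative to DMSO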). The essentials: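 Number of electrodes reaching ≥1 burst every 2 min was recorded at DIV 5, 7, 9 and 12 and collapsed as trapezoidal area under the curve. Cultures were rat cortical neurons on MEA plates, dosed continuously from plating with medium and treatment refreshed on DIV 5 and 9.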

A short description of assay [6]: CCTE_Shafer_MEA_dev_burst_duration_mean: CCTE's Neural Network Formation Assay for Mean Burst Duration, Shafer Lab (AID 2284045). A digest of the protocol:
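Mean single-electrode burst duration (first to last spike), averaged over bursting electrodes per well, then integrated as area-under-curve across recordings at days 5, 7, 9 and 12. Rat cortical cultures on MEAs, compound present from plating, refreshed at feeds.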

A short description of assay [7]: CCTE_Shafer_MEA_dev_interburst_interval_mean: CCTE's Neural Network Formation Assay for Mean Interburst Interval, Shafer Lab (AID 2284046).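 Note: well-mean interburst interval of bursting electrodes as AUC over four recording days; curve fitted for decrease in interburst interval relative to DMSO.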 The essentials:
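Developing rat cortical networks on 48-well MEAs receive compound from the day of plating. Burst intervals from each active electrode are averaged per well, and AUC over the recording days is fitted in the negative direction against DMSO.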

Assay [8] can be described thus: CCTE_Shafer_MEA_dev_inter_network_spike_interval_mean: CCTE's Neural Network Formation Assay for Mean Inter-network Spike Interval, Shafer Lab (AID 2284047). The essentials:
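Rat cortical cultures, 1.5 x 10^5 cells/well on 48-well MEA plates; continuous exposure days 0–12, medium and compound refreshed DIV 5, 9. Mean time between consecutive network-spike peaks; AUC across DIV 5/7/9/12; DMSO baseline, negative fitting direction.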

Assay [9] can be described thus: CCTE_Shafer_MEA_dev_network_spike_number: CCTE's Neural Network Formation Assay for Number of Network Spikes, Shafer Lab (AID 2284048).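 Note: synchronized bursts across electrodes counted on days 5 7 9 12 and integrated as AUC.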 A digest of the protocol:
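Number of network spikes (coordinated firing across electrodes) recorded on days 5, 7, 9 and 12 and summarised as area under the curve. Rat cortical cultures on MEA, continuous compound exposure with full medium/treatment exchange at DIV 5 and 9.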

The nature of assay [10]: CCTE_Shafer_MEA_dev_network_spike_peak: CCTE's Neural Network Formation Assay for Mean Number of Electrodes in Network Spike, Shafer Lab (AID 2284049).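 Note: fitted for loss of signal meaning fewer electrodes in network spikes than DMSO.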 A digest of the protocol: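 Rat cortical primary culture, 1.5 x 10^5 cells/well, 48-well MEA (16 electrodes/well). Dosing day 0 through DIV 12, full media/compound exchange DIV 5, 9. AxIS adaptive spike detection; AUC over days 5/7/9/12; loss-of-signal vs DMSO.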

Assay [11] is described as follows: CCTE_Shafer_MEA_dev_spike_duration_mean: CCTE's Neural Network Formation Assay for Mean Spike Duration, Shafer Lab (AID 2284051).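 Note: mean network spike duration pooled as area under curve over DIV 5 to 12 recordings.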 A digest of the protocol:
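Readout is the average length of network spikes, clustered firing across electrodes, summed over DIV 5, 7, 9 and 12 as area under the curve. Neurons from rat cortex developed networks on MEA plates under continuous 12-day exposure.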

Assay [12] is described as follows: CCTE_Shafer_MEA_dev_network_spike_duration_std: CCTE's Neural Network Formation Assay for Standard Deviation of Network Spike Duration, Shafer Lab (AID 2284052).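 Note: hits are decreases in network spike duration SD versus DMSO vehicle.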 The essentials:
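Read-out is the trapezoidal area-under-the-curve across recordings made on days 5, 7, 9 and 12, fitted in the negative direction against DMSO baseline. Neurons were primary rat cortical cells treated from day 0, with treatment renewed at each feed.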

The nature of assay [13]: CCTE_Shafer_MEA_dev_per_network_spike_spike_number_mean: CCTE's Neural Network Formation Assay for Mean Number of Spikes in a Network Spike, Shafer Lab (AID 2284053). A digest of the protocol: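 Continuous twelve-day exposure of developing rat cortical networks grown over 16 microelectrodes per well; spontaneous firing is captured at four time points, and the per-network-spike spike number is integrated over development by trapezoidal AUC.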

Assay [14] is described as follows: CCTE_Shafer_MEA_dev_per_network_spike_spike_percent: CCTE's Neural Network Formation Assay for Percent of Spikes in a Network Spike, Shafer Lab (AID 2284054). The essentials: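 Metric: fraction of spikes falling in a 0.05 s window at network-spike peaks. Recordings were made on days 5, 7, 9 and 12 and collapsed by trapezoidal AUC. Cultures were rat cortical neurons on MEA plates, dosed continuously from plating, re-dosed at media changes.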

Assay [15] is described as follows: CCTE_Shafer_MEA_dev_LDH: CCTE's Lactate Dehydrogenase Assay for Cytotoxicity in the Neural Network Formation Assay, Shafer Lab (AID 2284068; active = hit-call score of the fitted dose curve at least 0.9, where 1 is the maximum;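 note: exposure for twelve days from plating with re-dosing on DIV 5 and 9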). The essentials: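 Cytotoxicity companion to network-formation recordings: rat cortical neurons received compound over 12 days of development, re-dosed at DIV 5 and 9 feeds. Viability was inferred from LDH enzyme activity relative to DMSO.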

Assay [16] can be described thus: CCTE_Shafer_MEA_dev_AB: CCTE's Alamar Blue Assay for Cytotoxicity in the Neural Network Formation Assay, Shafer Lab (AID 2284083; active = hit-call score of the fitted dose curve at least 0.9, where 1 is the maximum;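 note: resazurin reduction fluorescence as viability of cultured neurons; twelve days of exposure from plating with re-dosing on DIV 5 and 9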). The essentials: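 Fluorescent resazurin reduction serves as the viability read-out, with DMSO as negative control and baseline. Cells were primary rat cortical neurons grown on MEA plates and dosed from day 0 to day 12, treatment renewed on DIV 5 and 9.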
On the technique in general: Resazurin is reduced to fluorescent resorufin, in cell work by metabolically active cells.

A short description of assay [17]: CCTE_Shafer_MEA_dev_mutual_information_norm: CCTE's Neural Network Formation Assay for Mutual Information Normalization, Shafer Lab (AID 2284091). The essentials:
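Shared information across electrodes, tracked on days 5, 7, 9 and 12 of network development and collapsed as trapezoidal area under the curve. Rat cortical cultures were treated continuously from plating, with treatment renewed at feeds on DIV 5 and 9; DMSO baseline, negative-direction fit.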

A short description of assay [18]: CCTE_Shafer_MEA_dev_correlation_coefficient_mean: CCTE's Neural Network Formation Assay for Mean Correlation Coefficient, Shafer Lab (AID 2284093). A digest of the protocol: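 Read-out: well-mean correlation coefficient of spike trains between electrode pairs, collapsed over four recording days as trapezoidal area-under-the-curve. Developing rat cortical neuron networks grown on MEAs received test chemical continuously from plating.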

Assay [19] is described as follows: IUF_NPC1a_proliferation_area_72hr: Leibniz Research Institute for Environmental Medicine (IUF) 72-hour Neural Progenitor Cell Proliferation Area Assay (NPC1a) (AID 2284208). The essentials:
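Read-out: increase in sphere area over 72 h by automated phase-contrast imaging, fitted in positive direction versus DMSO baseline. One hNPC sphere (0.25-0.35 mm) per well in EGF/FGF medium; growth-factor withdrawal served as positive control.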

Assay [20] can be described thus: IUF_NPC1_viability_72hr: Viability Assessment at 72 hours in the Leibniz Research Institute for Environmental Medicine (IUF) Neural Progenitor Cell Proliferation Assay (NPC1) (AID 2284209). The essentials:
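Viability was measured by resazurin-to-resorufin fluorescence (alamar blue) after 72 h of continuous exposure without compound renewal. Each well held one hNPC sphere (gestational week 16-19 fetal cortex, 0.25-0.35 mm) cultured in EGF/FGF proliferation medium at 37C and pH 7.2-7.6.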

Assay [21] is described as follows: CCTE_Mundy_HCI_Cortical_Synap_Neur_Matur_NeuriteSpotCountPerNeuriteLength: CCTE's Synaptogenesis and Neurite Maturation Assay in rat cortical cells for Neurite Spot Count per Neurite Length, Mundy Lab (AID 2284210). A digest of the protocol: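 Synaptophysin spots per unit neurite length, measured by automated imaging of MAP2/synaptophysin/Hoechst-stained neurons. Cultures from rat cortex received chemical at DIV 7 with media change through DIV 12; glial growth arrested by AraC at DIV 5; DMSO baseline.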

Assay [22] can be described thus: CCTE_Mundy_HCI_Cortical_Synap_Neur_Matur_BPCount: CCTE's Synaptogenesis and Neurite Maturation Assay in rat cortical cells for Branch Point Count, Mundy Lab (AID 2284211). The essentials: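 HCI read-out of branch points from MAP2/synaptophysin/Hoechst immunofluorescence; rat cortical cultures, AraC DIV 5, dosing DIV 7, fixed DIV 12; fit in positive direction vs DMSO baseline.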

The nature of assay [23]: CCTE_Mundy_HCI_Cortical_NOG_NeuriteCount: CCTE's Neurite Outgrowth Assay in rat cortical cells for Neurite Count, Mundy Lab (AID 2284212).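 Note: cells fixed about two days after chemical exposure began.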 The essentials:
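Rat cortical primary cells; compound added 2 h post-plating, 1/10 dilution of working solution. Anti-betaIII-tubulin/AF488 ICC; ArrayScan neurite count vs DMSO.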

The term AC50 denotes the midpoint of the concentration-response curve, whichever way the signal moves.

For the molecule `CCOP(=O)(OCC)SCSC(C)(C)C`, the outcome in [1], in assay [2], in assay [4], in assay [6], in assay [7] and in assay [8] was inactive. Moreover, the result in assay [9], in assay [11], in assay [12], in [13], in [14] and in assay [17] was inactive. The molecule was classed as inactive in [18], in [19], in assay [20], in assay [21] and in assay [22]. Moreover, the AC50 in assay [3] is 16.2 µM (active); in assay [5], 9.83 µM (active); in [10], 49.5 µM (active); in [15], 49.5 µM (active); in assay [16], 90.6 µM (active); in assay [23], 75.4 µM (active).
